Among all 290,000 compounds or so, about 3,000 (1%) were called active. For the sample, actives were picked, then their nearest neighbours and some compounds at random. A number with no mark means an inactive call. No stated cut-off is given here; in the data, active means inhibition mostly above about 36% (no sharp cut-off); inactive means mostly below about 34%.

This assay in a line: inhibition of NOD1-driven NF-kB reporter – cell-based, luminescence, uHTS, primary screen (AID 1578).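 Further: HEK-293T reporter cells stimulated with the NOD1 agonist gamma-tri-DAP.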 The conditions noted are these: NOD1-driven NF-kB luciferase reporter cells, at 4 µM, active compounds read high. A general note: In a reporter assay the amount or activity of a reporter protein is the signal.
The inhibition is the change of the read-out against control, counted positive when it falls. On to `O=C(CSc1nc2ncc(Br)cc2[nH]1)c1ccc([N+](=O)[O-])cc1`, for which the inhibition was -15.6%.
Turning to `COC(=O)Nc1ccc(S(=O)(=O)NC2CCS(=O)(=O)C2)cc1` (stereo not drawn), the inhibition was -9.9%.
The same measure for `Cc1cc(C)cc(Oc2ccc(N)cc2)c1`: -28.1%.
To `O=C(COC(=O)/C=C/C(=O)N1CCN(c2ccccc2)CC1)NCc1ccc(F)cc1` belongs -5.2%.
To `O=C(NNc1ccc(F)cc1F)C1CCC1` belongs -1.9%.
`CCN(CC)C(=O)Cn1cc(C(=O)C(=O)N(CC)C2CCCCC2)c2ccccc21`: the inhibition was -4.6%.
In the case of `COc1cccc(N2CCN(C(=O)c3cc4cc(Cl)ccc4[nH]3)CC2)c1`, the inhibition is -4.9%.
The same measure for `C=CCC(=O)NC1CCCc2c1cnn2-c1cc(F)cc(F)c1` (stereo not drawn): 6.1%.
The same measure for `C/C(=C/Cc1c(O)cc2oc(C)cc(=O)c2c1O)COC1OC(CO)C(O)C(O)C1O` (stereo not drawn): -47.3%; for `CCOC(=O)c1cnc2c(C)c(Cl)ccc2c1N1CCOCC1`: 14.6%.
With `COc1ccc(NC(=O)Nc2nnc(-c3ccco3)s2)cc1`, the inhibition was -7.3%.
To `O=C(Cc1ccccc1)Nc1cc2c(cc1Cl)OCCCO2` belongs -59.9%; to `COCc1cc(C2C(C(=O)c3ccco3)=C(O)C(=O)N2CCOCCO)ccc1O` (stereo not drawn), -32.2%.
To `O=[N+]([O-])c1cccc(-c2nc3ccccc3s/c2=N/O)c1` belongs 2.3%.
The same measure for `CC(=O)c1ccc(-n2cc(-c3ccc(C(C)(C)C)cc3)[n+]3c2SCCC3)cc1`: 5.2%; for `C=CCNC(=S)Nc1ccc(OC(F)F)c(Cl)c1`: -16.4%.
As for `O=C(CSc1nc2ccccc2s1)NNC(=S)Nc1ccc(Cl)cc1`, the inhibition is -14.3%.
To `COCCNC(=O)/C(C#N)=C/C=C/c1ccccc1` belongs -4.8%; to `CC1CCCCC1NC(=O)CN1C(=O)CSc2cc(S(=O)(=O)N3CCCCCC3)ccc21` (stereo not drawn), -19.4%.
The same measure for `CCCCNC(=S)N(C)/N=C/c1ccccc1F`: 12.5%.
The same measure for `CCCCS(=O)(=O)/C=C\C=C/S(=O)(=O)CCCC`: 97.7% (active); for `CC(C)On1c(SCC(=O)N(C)C)nc2ccccc2c1=O`: -1.8%.
Turning to `COC(=O)CC(NS(=O)(=O)c1cccs1)c1ccc2c(c1)OCO2` (stereo not drawn), the inhibition was -20.9%.
The same measure for `CCSc1nsc(NC(=O)Nc2ccc(F)cc2F)n1`: 26%; for `CN(C)c1ccc(/C=C/c2ccc3c4ccccc4ccc3[n+]2-c2ccccc2)cc1`: 71.6% (active); for `COc1ccc(C(=O)NCCN2C(=O)S/C(=C\c3cccnc3)C2=O)cc1[N+](=O)[O-]`: 1.6%.
In the case of `C=CCNc1nc(Nc2ccc(OC)cc2)nc(OCC)n1`, the inhibition is -7.5%.
To `COCCN1CCN(C(=O)C2CCC(=O)N(Cc3ccccc3OC)C2)CC1` (stereo not drawn) belongs -18.1%.
The same measure for `CC(=O)Nc1nc(-c2ccccc2)c(-c2ccccc2)o1`: -5.3%; for `O=C(N/N=C/c1coc2ccc(Cl)cc2c1=O)c1cc(O)cc(O)c1`: 31.6%; for `CC(=O)Nc1c(C(=O)O)oc2ccc(Cl)cc12`: 2.5%.
To `N#C/C(=C\c1ccc(Cl)c([N+](=O)[O-])c1)c1ccccn1` belongs 47.2% (active); to `COc1ccc(CC(=O)NC(C)c2nnc(SCCOc3ccc(OC)cc3)n2C)cc1` (stereo not drawn), -0.8%.
On to `O=C(NC(=S)Nc1cccc2cnccc12)c1ccccc1`, for which the inhibition was 80.9% (active).
For the compound `COC(=O)/C(=C\c1ccc(O)cc1)c1nc2ccccc2[nH]1`, the inhibition is -44.4%.
On to `COc1cc(/C=C/CO)cc(OC)c1OC/C=C(\C)CCC=C(C)C`, for which the inhibition was 0.8%.
To `COc1ccc(C(=O)Nn2c(SCC(=O)NCc3ccccc3)nc3ccccc3c2=O)cc1` belongs 18.4%.
The same measure for `CCN(CC)C(=O)c1ccc(Nc2nnc(-c3ccc(O)cc3)c3ccccc23)cc1`: 72.7% (active).
For the compound `COc1ccc(NC(=O)c2cc(-c3ccc(OC)c(OC)c3)on2)cc1OC`, the inhibition is -8.9%.
The same measure for `O=[N+]([O-])c1ccc(Nc2ccccc2)c2nonc12`: -7.4%; for `CCN(CC)C(=O)CSC(Nc1ccc(F)cc1)=C(C#N)C#N`: 4.2%.
The same measure for `Cc1ccccc1C1C(C#N)=C(N)N(N(C)C)C2=C1C(=O)CC(C)(C)C2` (stereo not drawn): -10.1%.
To `Fc1cccc2sc(Nc3nnc(-c4ccccc4)o3)nc12` belongs 52.7%.
Regarding `Nc1nn(-c2ccccc2)c(N)c1N=Nc1ccc2c(c1)OCO2`, the inhibition was -68.3%.
The same measure for `O=C(NN/C(=N/S(=O)(=O)c1ccc(Cl)cc1)c1ccccc1)c1ccc(O)cc1`: -79.7%; for `C=CCn1c(Sc2ncc([N+](=O)[O-])s2)n[nH]c1=O`: 30.1% (active); for `C=CCn1c(C)cc(C2=NNC(=NCc3ccccc3)SC2)c1C`: -61.6%.
To `Oc1[nH]c2ccc(Br)cc2c1N=NC(=S)Nc1ccc(F)cc1` belongs -7.9%; to `COc1ccc(/C=N/NC(=O)c2c(-c3ccccc3)noc2C)cc1[N+](=O)[O-]`, -15.9%.
The same measure for `O=Cc1cn(CCC(=O)O)nc1-c1cccc(Br)c1`: -28.9%; for `O=C(NCCc1ccc(Cl)cc1)c1ccc2nccnc2c1`: -33.2%; for `COc1ccc(Cl)cc1C(=O)Nc1cccc2ncccc12`: 13.1%.
Take `CCOc1ccc(OCc2ccc(C(=O)N/N=C(\C)c3ccccn3)cc2)cc1`: the inhibition was 91.6% (active).
To `CC(=O)Nc1ccc(NC(=O)C2(C)CC2(Cl)Cl)cc1` (stereo not drawn) belongs -29.2%; to `C[C@@H]1CC=C[C@H]2[C@H]1C(=O)N(Cc1ccccc1)[C@H]2c1ccc(-c2ccoc2)cc1F`, -2.6%; to `CC(C(=O)Nc1c2c(cc3c1CCC3)CCC2)N1CCCC1` (stereo not drawn), 63.4% (active).
To `Cc1ccc(OCc2nnc(SCC(N)=O)n2N)cc1` belongs -1.8%; to `Cc1ccc(C(=O)Nc2nc(C)c(C)s2)o1`, -44.9%; to `O=S(=O)(NCc1ccc2c(c1)OCO2)c1c(F)cc(F)cc1Br`, -29.4%.
The same measure for `CCOc1cc(C(=O)NN2CCOCC2)cc(OCC)c1OCC`: -21.5%.
On to `CCOC(=O)N1CCN(S(=O)(=O)N2CCCC(C(=O)NCCc3ccccc3)C2)CC1` (stereo not drawn), for which the inhibition was -26.5%.
In the case of `CC(C)CCN1CCN(Cc2cccn2-c2nccs2)CC1CCO` (stereo not drawn), the inhibition is -20.1%.
The same measure for `COc1ccc(-c2nc3c4ccccc4ccn3c2CN2CCCCC2)cc1OC`: -8.1%; for `c1ccc2c(CCNc3ncnc4nc[nH]c34)c[nH]c2c1`: 20.4%.
The same measure for `CCOc1ccc(NC(=O)Nc2cccn(Cc3ccccc3)c2=O)cc1`: 44.3% (active); for `CN1C(=O)c2cccc(NC(=O)C3CCCCC3)c2C1=O`: -4%.
The same measure for `Cc1ccc(Cl)cc1NC(=O)C1CCCN(S(=O)(=O)c2c(C)noc2C)C1` (stereo not drawn): -22.6%; for `CCOC(=O)CC1C(=O)NCCN1c1nc2ccc(C)cn2c(=O)c1/C=C1\SC(=S)N(C(C)CC)C1=O` (stereo not drawn): 20.6%.
On to `COc1ccc2c(c1)sc1nc(=O)ccn12`, for which the inhibition was -3.3%.
As for `CCCN(CCC)c1ccc(/C=C/c2ccc3cc(OCC)ccc3n2)cc1`, the inhibition is -1.6%.
Take `O=C(N/N=C/c1ccccc1Br)C1CC1`: the inhibition is -25.3%.
To `COc1ccc(C(=O)Nc2ccc3c(c2)CCCN3C(=O)c2cccs2)c(OC)c1` belongs 21.1%.
The same measure for `Cc1ccc2c3c(cccc13)-c1ccccc1C2=O`: -32.2%.
To `O=C(N/N=C\c1cccc([N+](=O)[O-])c1O)C1COc2ccccc2O1` (stereo not drawn) belongs -14.4%; to `O=c1cc(C(F)(F)F)[nH]c(=S)n1-c1ccccc1`, -3.4%; to `O=C(O)c1nc(N2CCCC2)ncc1Cl`, 0.1%.
With `COc1ccc(C(=O)N2CCN(c3nc4ccccc4o3)CC2)cc1OC`, the inhibition was 19.2%.
Regarding `Cc1cccc(C(=O)Nc2nnc(S(=O)(=O)N3CCC(C)CC3)s2)c1`, the inhibition is 21.6%.
Regarding `Cc1ccc(CN2CCNC(=O)C2CC(=O)NCCCn2cccn2)o1` (stereo not drawn), the inhibition was -26.6%.
`CC1CCCN(c2ncnc3c2cnn3-c2ccccc2)C1` (stereo not drawn): the inhibition was 0.1%.
As for `COc1ccc(OC)c(C2=NS(=O)(=O)N(C)C(C(=O)N3CCC4(CC3)OCCO4)=C2)c1`, the inhibition is -6.5%.
To `O=C(CSc1nnc(C2CC2)n1CC1CCCO1)Nc1ccccc1Cl` (stereo not drawn) belongs -9%; to `Cc1ccc2oc(C(=O)N(CCO)Cc3ccccc3)c(C)c2c1`, -6.1%.
To `Nc1ccc(C(=O)n2c3ccccc3c3ccccc32)cc1` belongs 75.2% (active).
To `COC(=O)c1ccc(CN2C(=O)NC3(CCC(C)CC3)C2=O)cc1` (stereo not drawn) belongs -51.8%; to `Cn1c(Sc2ccccc2Cl)c(C=O)c2ccccc21`, 41.9%; to `Cc1cc(S(=O)(=O)NCCc2ccccc2)c(C)s1`, 15.9%.
As for `Cn1nnnc1SCC(=O)Nc1nc(-c2ccc(F)c(F)c2)cs1`, the inhibition is -20.9%.
The same measure for `CCCCOc1nc2ccccc2nc1C(C#N)S(=O)(=O)c1ccccc1` (stereo not drawn): 79.5% (active).
Regarding `CCN1CCN(Cc2ccc(NC(=O)c3ccc(C)c(NC(=O)c4ccnnc4)c3)cc2C(F)(F)F)CC1`, the inhibition was 3.7%.
As for `O=C(CN1CC[C@@]2(O)CCCC[C@H]2[C@@H]1c1ccc(F)cc1)NCc1ccco1`, the inhibition was -15%.
With `CCOC(=O)N1CCN(C(=O)c2cn(C)c3ccc(S(=O)(=O)N4CCOCC4)cc3c2=O)CC1`, the inhibition was -11%.
To `COc1ccc(NC(=O)NNC(=O)c2ccc(-c3ccccc3)cc2)cc1` belongs -26.8%.

Source of the values: PubChem BioAssay AID1578 (Sanford-Burnham Center for Chemical Genomics, 2009).
